# Assay outcomes (PubChem BioAssay)
# tim23-1 inh: inhibits growth of tim23-1 mutant yeast; 1.3% of 330,000 active; AID 463212; S. cerevisiae tim23-1 growth, BacTiter-Glo luminescence, 24 h; inhibition, % at 20 µM;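 active means growth inhibition of the mutant yeast at or above 50%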;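 further: temperature-sensitive mutant grown at 25 °C; plate controls were DMSO-treated mutant yeast for no effect and medium wells lacking yeast for full effect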
# TIM10 inh: TIM10 yeast growth inhibition. S. cerevisiae TIM10 strain growth, BacTiter-Glo luminescence, 24 h. inhibition, % at 10 µM. 1.4% of 330,000 active. AID 463195;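 active means inhibition of 40% or more at the single tested concentration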;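 further: wild-type TIM10 isogenic control strain grown at permissive 25 °C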
# NALP1 yeast inh: NALP1 inhibition. 0.61% of 280,000 active. S. cerevisiae NALP1/ASC/caspase-1 growth, X-gal OD620, 72 h. inhibition, % at 10 µM. AID 2071; in the data active means inhibition mostly above about 24%, no sharp cut-off; inactive means mostly below about 32%
# NLRP3 yeast inh: blocks the NALP3 inflammasome reconstituted in yeast; Yeast reconstituted NLRP3/ASC/caspase-1, beta-gal luminescence, 24 h; inhibition, % at 10 µM; 0.39% of 330,000 active;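 active means inhibition of 50% or more; inactive means inhibition below 50%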;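 further: plate controls were induced DMSO wells for no effect and uninduced yeast grown without galactose for full effect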
# tim10-1 inh: growth inhibitors of tim10-1 mutant yeast. S. cerevisiae tim10-1 ts strain growth, BacTiter-Glo, 24 h. inhibition, % at 20 µM. 2.2% of 330,000 active;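 active means inhibition of at least 40%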;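 further: mutant grown at 25 °C; 0% = DMSO wells with yeast and 100% = wells holding no yeast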
# V-ATPase pHluor: regulators of yeast V-ATPase proton transport; S. cerevisiae, pHLuorin cytosolic pH fluorescence; 0.37% of 350,000 active; response, % at 10 µM; AID 504577; in the data active means response mostly above about 7.3%, no sharp cut-off; inactive means mostly below about 5.4%; further: actives read high
# tim10-1 confirm: tim10-1 yeast growth inhibition, confirmed; shares compounds with tim10-1 inh; S. cerevisiae tim10-1 ts strain growth, BacTiter-Glo, 24 h; inhibition, % at 20 µM; 56% of 7,400 active;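 active means inhibition of yeast growth at or above a set limit in either of two repeat tests at 20 µM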;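 further: tim10-1 mutant grown at permissive 25 °C to find synthetic lethal compounds; 0% = DMSO yeast wells and 100% = medium wells without yeast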
# tim10 confirm: confirmation of TIM10 yeast growth inhibitors | shares compounds with TIM10 inh | S. cerevisiae tim10 strain growth, BacTiter-Glo luminescence, 24 h | inhibition, % at 10 µM | 63% of 4,600 active;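 active means inhibition of yeast growth at or above a set limit in either of two replicates at 10 µM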;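 further: this counterscreen used the strain with wild-type TIM10; 0% = yeast with DMSO and 100% = medium wells lacking yeast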
# tim23-1 confirm: tim23-1 yeast growth inhibition, confirmed; 83% of 4,400 active; inhibition, % at 20 µM; shares compounds with tim23-1 inh; S. cerevisiae tim23-1 growth, BacTiter-Glo luminescence, 24 h;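 active means inhibition above about 39% in either of two replicate wells at 20 µM, limit read from the data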;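 further: temperature-sensitive tim23-1 mutant grown at 25 °C; 0% = DMSO wells with yeast and 100% = medium wells without yeast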
# Starred values were filed as active, the others as inactive; · = not tested or not shown; + = active, no number. Only some compounds are listed: those with a hit (about 4.2% of all), similar ones and a draw of the others.
SMILES,tim23-1 inh,TIM10 inh,NALP1 yeast inh,NLRP3 yeast inh,tim10-1 inh,V-ATPase pHluor,tim10-1 confirm,tim10 confirm,tim23-1 confirm
CC1CN(C(=S)Nc2ccc(SC(F)F)cc2)CC(C)O1 (centres undefined),23,17,2,-13,-1,0,·,·,·
COc1ccccc1C/C(N)=N/OC(=O)c1cccc([N+](=O)[O-])c1,70*,81*,41,2,52*,5,41*,86*,67*
c1ccc(CNc2nc(-c3ccccn3)nc3ccccc23)cc1,-15,28,25,48,12,0,·,·,·
Nc1nc(Nc2ccc(Cl)cc2)nc2ccccc12,58*,68*,1,40,67*,0,57*,67*,55*
O=C(c1ccccc1)C(CCC(CN1CCOCC1)C(=O)c1ccccc1)CN1CCOCC1 (centres undefined),53*,60*,-3,41,54*,3,48*,68*,47*
CC(=O)Nc1ccc2c(c1)CCC2=O,1,-10,·,-13,-10,4,·,·,·
O=C(O)c1ccc(CSc2nnc(-c3ccccc3)n2-c2ccccc2)cc1,3,-1,23,5,18,-2,·,·,·
O=C(Cn1nc(Cl)nc1Cl)c1cc2ccccc2oc1=O,72*,57*,-2,-29,59*,-2,53*,44*,69*
CC(OC(=O)CN1C(=O)C2C3C=CC(C4CC34)C2C1=O)C(=O)c1ccccc1 (centres undefined),18,-5,-10,-1,6,-3,·,·,·
COCCNC(=O)C(c1ccc(OC)cc1)N(CCOC)C(=O)CCC(=O)Nc1nccs1 (centres undefined),10,-9,20,7,4,3,·,·,·
Cc1cc(C)n2nc(/C(C#N)=C/c3ccccn3)c(C#N)c2n1,52*,51*,19,32,62*,3,58*,52*,75*
CC(=O)NC(CCS(C)(=O)=O)C(=O)Nc1cc(Cl)ccc1Cl (centres undefined),11,-11,21,11,8,1,·,·,·
O=C1CSC(=Nc2ccc(F)cc2)N1,5,7,13,12,-6,-6,·,·,·
CCn1c(NN)nc2sc3c(c2c1=O)CCC3,-16,-6,5,1,-18,0,·,·,·
Cc1cccc(/C(N)=N/OC(=O)c2cccs2)c1,81*,79*,-8,-23,65*,2,57*,73*,76*
CC1CCCCN1c1nc(-c2ccncc2)nc2ccccc12 (centres undefined),53*,53*,14,1,47*,1,43*,41*,53*
CCCCn1c(=O)c(Cc2ccccc2)c(O)c2ccccc21,8,-4,-4,18,10,6,·,·,·
O=C1[C@@H](Oc2ccccc2)[C@@H](c2cnc3ccccc3c2)N1c1ccccc1,29,-15,·,·,-14,-4,·,·,·
Cc1ccc(S(=O)(=O)CC(=O)Nc2nc(-c3ccccc3)cs2)cc1,52*,29,28,26,44*,0,45*,·,47*
CCCC(C)NC(=O)Cc1ccccc1 (centres undefined),-14,2,24,-3,0,2,·,·,·
CCOC(=O)N1CCN(CC(O)COc2ccccc2C(C)C)CC1 (centres undefined),7,6,15,2,17,6,·,·,·
O=C(CNC(=O)c1ccccc1Br)NCC(c1ccco1)N1CCCCC1 (centres undefined),·,·,·,·,·,10,·,·,·
CC1=NOC(=O)/C1=C/c1ccc(-c2ccc(Cl)cc2)o1,65*,65*,4,15,44*,0,8,69*,-90
O=C(NCC1CC1)c1ccc2c3n(nc2c1)-c1ccccc1CO3,69*,45*,7,25,42*,3,42*,44*,69*
CC(CCC(=O)NN)C1CCC2C3CCC4CC(O)CCC4(C)C3CCC12C (centres undefined),·,·,·,·,·,-3,·,·,·
SMILES,tim23-1 inh,TIM10 inh,NALP1 yeast inh,NLRP3 yeast inh,tim10-1 inh,V-ATPase pHluor,tim10-1 confirm,tim10 confirm,tim23-1 confirm
COc1ccc(S(=O)(=O)N2CCN(C(=O)c3oc4ccccc4c3C)CC2)cc1,53*,44*,10,31,57*,5,43*,55*,54*
Nc1nnc(SC2CC(=O)N(c3ccccc3)C2=O)s1 (centres undefined),59*,30,37*,22,66*,-3,53*,·,58*
CC1=NN(c2nc3ccccc3[nH]2)C(=O)/C1=C/N(C)C,59*,21,-4,-1,59*,1,+,·,59*
N/C(CCS(=O)(=O)c1ccc(Cl)cc1)=N\OC(=O)c1ccc(Cl)cc1,15,24,·,11,20,-2,·,·,·
O=C(Nc1nc(-c2ccccn2)cs1)c1ccc(Br)s1,56*,23,13,15,53*,1,34*,·,47*
CS(=O)(=O)c1ccc2nc(NC(=O)c3cccs3)sc2c1,60*,31,30,-2,44*,2,41*,·,54*
O=C(NCCS(=O)(=O)NCc1ccccc1Cl)c1ccc2c(c1)OCO2,11,-1,·,-1,4,-2,·,·,·
CN1C(=O)/C(=C\c2cc(N=Nc3ccccc3)ccc2O)SC1=S,62*,40,7,39,42*,0,24,·,67*
CCOC(=O)c1ccsc1NC(=O)CCS(=O)(=O)c1ccccc1,62*,43*,24,-2,54*,1,42*,38*,51*
CN(C1=C(NC(=O)c2ccc(Cl)cc2)C(=O)c2ccccc2C1=O)c1ccccc1,68*,66*,34,15,65*,7,61*,-10,72*
CCCNC(=O)c1cccc(S(=O)(=O)N2CC3(C)CC2CC(C)(C)C3)c1 (centres undefined),59*,26,·,18,41*,-3,33*,·,49*
O=C(Nc1ccc(Cl)cc1Cl)c1cc2ccccc2o1,7,-12,26,17,2,-2,·,·,·
S=C(Nc1ccccc1)N1CCc2ccccc21,39,5,22,28,12,-1,·,·,·
S=c1[nH]nc(-c2ccc(Cl)cc2)n1Cc1ccccc1,46,37,-4,23,-2,1,·,·,·
O=C(Nc1ccc(OCC(F)(F)C(F)F)c(C(F)(F)F)c1)c1ccccc1O,54*,62*,27,25,81*,7,76*,-6,69*
